High-throughput results from PubChem.
Many of the other results were omitted from the sample, so hits are more common in it than they were.
TDP1 block – blocks human tyrosyl-DNA phosphodiesterase 1; Q9NUW8; recombinant TDP1, AlphaScreen DNA substrate cleavage; Potency, µM (series often up to 130 µM), for the others: at the top dose activity change, negative = inhibition, hits mostly inhibitors; 350,000 compounds, 0.28% hits; further: nearly all actives have a fitted effect of over 40% in size
Target sequence (Q9NUW8 whole entry, looked up): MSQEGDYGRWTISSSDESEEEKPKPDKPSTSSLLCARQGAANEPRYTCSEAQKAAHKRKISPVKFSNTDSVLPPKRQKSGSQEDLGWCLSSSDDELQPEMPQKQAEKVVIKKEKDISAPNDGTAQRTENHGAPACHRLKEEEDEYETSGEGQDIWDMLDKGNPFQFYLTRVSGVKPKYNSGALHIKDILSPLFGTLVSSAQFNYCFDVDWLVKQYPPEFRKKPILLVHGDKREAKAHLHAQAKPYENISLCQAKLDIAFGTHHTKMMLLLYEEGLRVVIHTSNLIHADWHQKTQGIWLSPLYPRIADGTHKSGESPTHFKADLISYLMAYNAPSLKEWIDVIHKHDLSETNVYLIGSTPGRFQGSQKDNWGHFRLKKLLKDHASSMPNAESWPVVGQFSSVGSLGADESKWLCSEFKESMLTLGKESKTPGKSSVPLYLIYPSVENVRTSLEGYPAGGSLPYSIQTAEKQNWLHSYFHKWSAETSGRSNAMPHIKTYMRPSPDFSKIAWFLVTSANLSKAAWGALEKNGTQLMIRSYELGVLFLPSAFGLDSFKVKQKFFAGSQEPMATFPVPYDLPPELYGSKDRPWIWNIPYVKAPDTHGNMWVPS
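Tdp1 1 nM final; 15 min RT w/ cpd; substrate 15 nM, 5 min; beads 10 ug/ml, 10 min; AlphaScreen read. Neg ctrl: no enzyme.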
L3MBTL1 block – blocks human L3MBTL1; Q9Y468; AlphaScreen L3MBTL1–H3K9me1 peptide binding; Potency, µM (doses to about 57.1 µM), for the others: at the top dose activity, negative = inhibition, hits mostly inhibitors; 230,000 compounds, 0.66% hits; further: nearly all actives have a fitted effect of over 60% in size
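First, the protein-peptide complex forms for 30 min at room temperature (L3MBTL1 50 nM, biotinylated H3K9me1 peptide 75 nM). Next, compounds are pin-transferred and incubated 30 min. Finally, AlphaScreen beads are added and read after 30 min.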
KDM4E inh – blocks human JMJD2E demethylase activity; Potency, µM (series often up to 57.1 µM), for the others: at the top dose activity change, negative = inhibition, hits mostly inhibitors; B2RXH2; 230,000 compounds, 1.6% hits; JMJD2E catalytic domain, FDH-coupled NADH fluorescence (FDH is formaldehyde dehydrogenase);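 further: 0% = wells with enzyme and -100% = buffer wells without enzyme; nearly all actives have a fitted effect of over 50% in size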
BLM inh – Bloom syndrome helicase (human) inhibition; Potency, µM (series often up to 56.1 µM), without a hit: top-dose activity change, negative = inhibition, usual class: inhibitors; 350,000 compounds, 0.2% hits; recombinant BLM DNA unwinding, fluorescence dequenching;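 further: plate controls were vehicle for no effect and no enzyme for full effect; nearly all actives have a fitted effect of over 35% in size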
APEX1 inh – inhibitors of human APE1 endonuclease | P27695 | recombinant APE1, TAMRA/BHQ-2 abasic DNA cleavage fluorescence | Potency, µM (top dose mostly 65.8 µM), inactives show top-dose activity change, negative = inhibition, actives largely listed as inhibitors | 350,000 compounds, 0.35% hits | AID 2517;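 further: plate controls were vehicle for no effect and reference inhibitor for full effect; nearly all actives have a fitted effect of over 55% in size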
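Incision of a quenched TAMRA/BHQ-2 THF abasic-site duplex (50 nM) by 0.75 nM APE1, after 15 min compound preincubation, measured as fluorescence increase over three 60 s reads. Values normalized to buffer, DMSO and NSC13755 control wells.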
RECQ1 inh-1 – inhibitors of human RECQ1 DNA helicase. P46063. 240,000 compounds, 0.54% hits. Potency, µM (highest dose often 57.3 µM), without a hit: at the highest dose activity, negative = inhibition, most hits filed as inhibitors. RECQ1 DNA unwinding, red fluorescence kinetic read;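 further: plate controls were vehicle for no effect and no enzyme for full effect; nearly all actives have a fitted effect of over 30% in size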
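50 nM RECQ1T1 preincubated 15 min with compound in Tris pH 8.0 buffer with MgCl2, DTT, Tween-20 and 2.5 ug/ml poly(dI-dC); started with 200 nM TAMRA/BHQ-2 forked duplex and 2 mM ATP. Unwinding read as fluorescence (525/598 nm), two reads 2 h apart.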
RECQ1 inh conf – confirmation of human RECQ1 helicase inhibitors. shares compounds with RECQ1 inh-1. RECQ1 helicase DNA unwinding, fluorescence. Potency, µM (top dose mostly 229 µM), inactives show at the top dose activity change, negative = inhibition, hits mostly inhibitors. 610 compounds, 28% hits. AID 2708; further: nearly all actives have a fitted effect of over 45% in size
RECQ1 ADP FP – counter-screen for RECQ1 inhibitors: ADP displacement. shares compounds with RECQ1 inh-1. ADP fluorescence polarization displacement counterscreen. Potency, µM (doses to about 228 µM), inactives show at the top dose activity change, negative = inhibition, usual class: inhibitors. 530 compounds, 27% hits; further: nearly all actives have a fitted effect of over 45% in size
RECQ1 inh-2 – RECQ1 helicase inhibition confirmed, round 2; shares compounds with RECQ1 inh-1; 1,100 compounds, 15% hits; recombinant RECQ1 DNA unwinding, red fluorescence; Potency, µM (doses to about 119 µM), without a hit: top-dose activity, negative = inhibition, actives largely listed as inhibitors; AID 504841; further: nearly all actives have a fitted effect of over 50% in size
An asterisk follows results filed as active; i = inactive; ? = inconclusive; . = no result shown; [ ] = another dose, or the depositor's remark. Unless noted, the call rests on the fitted dose curve; in most records, active means well fitted curve in the direction sought with a large enough effect; inconclusive means small, poorly fitted or top-dose-only effect, or another doubt; inactive means no such curve, though single readings can be large; an effect the other way counts as inactive or inconclusive. Unless noted, on the % scale 0 is the no-effect control and ±100 the full control effect; potency means the concentration at half of the fitted maximal effect.

SMILES	TDP1 block	L3MBTL1 block	KDM4E inh	BLM inh	APEX1 inh	RECQ1 inh-1	RECQ1 inh conf	RECQ1 ADP FP	RECQ1 inh-2
N=C1/C(=C\c2coc3ccc(O)cc3c2=O)C(=O)N=C2SC=CN12	0%	?	0%	-28%	2%	25µM*	.	.	56µM*
CCOC(=O)N1CCC(NC(=O)c2cc3c(-c4ccc(OC)c(OC)c4)nn(C)c3s2)CC1	2%	.	?	-4%	-1%	-8%	.	.	.
O=C(CCS(=O)(=O)c1ccc(Br)cc1)Nc1ccc(Br)cc1F	.	?	4%	-8%	-10%	35µM*	.	.	?
COc1ccc(C(=O)Nc2nc(-c3ccc([N+](=O)[O-])cc3)c(-c3ccc(OC)cc3)s2)cc1	1%	?	5%	-7%	-5%	?	.	.	-26%
CCCC1=C/C(=C/c2ccc(-c3ccccc3OC)o2)C(=O)O1	-3%	-18%	?	-11%	8%	22µM*	?	.	.
Cc1cc(/C=C2\C(=N)N3N=C(c4ccco4)SC3=NC2=O)c(C)n1Cc1ccccc1	8%	?	?	-24%	-5%	?	.	.	?
Cc1ccc(-c2cc(C(=O)NN3CCOCC3)c3cc(Br)ccc3n2)o1	3%	-5%	?	2%	-3%	i	.	.	.
Cc1ccc(-n2nc3c(=O)n(C(C)C(=O)NCc4ccc(OC(C)C)cc4)nc(C)c3c2C)cc1 (stereo not given)	0%	.	.	-5%	.	.	.	.	.
Cc1nn(-c2ccccc2)c2c1C(c1ccccc1)C(C#N)=C(N)O2 (stereo not given)	3%	-6%	1%	-4%	-7%	-3%	.	.	.
CCCCN(C)CCCNC(=O)Cn1ncc2c3ccccc3n(Cc3ccccc3F)c2c1=O	0%	.	.	-7%	.	.	.	.	.
NC(=O)COC(=O)c1cccc(S(=O)(=O)N2CCN(c3ccccc3)CC2)c1	?	-18%	6%	-5%	11%	-3%	.	.	.
Cc1nc2c(ccc3nc(NC(=O)C(c4ccccc4)c4ccccc4)sc32)s1	5%	0%	-13%	-10%	?	25µM*	.	.	-22%
O=C(N/N=C/c1cccc(NC(=O)c2ccc(Cl)cc2)c1)c1ccc(O)cc1	.	.	-5%	-1%	?	18µM*	112µM*	19%[91.9 µM]	.
COc1cc2ccccc2cc1C(=O)NC(=S)Nc1cccc(C(=O)O)c1	.	-22%	?	?	?	?	.	.	25µM*
CCCCn1c(CCC(=O)O)nc2cc(S(=O)(=O)N(CC)CC)ccc21	4%	-4%	-1%	-4%	-2%	-25%	89µM*	11%	.
CSc1ccccc1NC(=O)c1noc2c1CCC2	16µM*	14µM*	-6%	-4%	35µM*	?	.	.	?
COc1ccc(OC)c(-n2c(N)c(C(=O)NCC3CCCO3)c3nc4ccccc4nc32)c1 (stereo not given)	0%	.	?	-5%	-5%	-1%	.	.	.
CCCCC/C=C\C[C@@H]1O[C@H]1C(O)/C=C\C/C=C\CCCC(=O)O (stereo not given in full)	6%	.	2%	-1%	-8%	-5%	.	.	.
Oc1ccc(CCc2ccccc2F)c2cccnc12	0%	.	.	.	.	.	.	.	.
